Some test systems named below: T-47D breast; BT-549 breast; MDA-MB-435 melanoma; SW-620 colon; MCF7 breast; HCT-116 colon; HCC-2998 colon; KM12 colon.
Assay in all cases: NCI-60 one-dose screen, 48 h (100 = growth as untreated, 0 = no growth, -100 = all killed)
Conditions in all cases: 10 µM unless noted

This note sets out measurements from PubChem BioAssay (NCI).

Each structure is given as a SMILES string. About 83,000 compounds went through this panel and 20% of them were active in at least one assay; those are over-represented in the sample as a whole.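 48-hour exposure, single concentration, 96-well plates; percent growth endpoint where 0 means no net growth. Active: below 10.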 Unmarked numbers belong to inactive results. The source made the active and inactive calls.

Regarding `C=C1C(=O)O[C@H]2[C@H]1CC/C(CNS(=O)(=O)c1cccc3ccccc13)=C\CC[C@@]1(C)O[C@@H]21`, the growth in the assay on T-47D breast is 24.5%; with BT-549 breast, 37.2%; with MDA-MB-435 melanoma it was 38.1%; with SW-620 colon it was -34.9% (active); with MCF7 breast it was 16.2%; in the assay with HCT-116 colon, -60.7% (active). The growth with HCC-2998 colon was 71.5%; with KM12 colon it was 85%.

With `CCCCCN1C=C/C(=C\C(=O)n2ccc3ccccc32)c2ccccc21`, the growth with T-47D breast is 70%; in the assay on BT-549 breast, 96.9%; in the assay with MDA-MB-435 melanoma, 96.1%; in the assay with SW-620 colon, 85.2%; in the assay on MCF7 breast it was 73.5%; in the assay on HCT-116 colon it was 72.6%. In addition, the growth was 107% in the assay on HCC-2998 colon and 89.2% with KM12 colon.

As for `O=C(NNc1nc2c(F)cccc2n2cccc12)c1cnccn1`, the growth in the assay with T-47D breast was 22.8%; with BT-549 breast, 38%; in the assay with MDA-MB-435 melanoma it was 32%; in the assay with SW-620 colon, 29%; in the assay with MCF7 breast, 10.5%; with HCT-116 colon, 12.4%. The growth in the assay on HCC-2998 colon was 52.9%; in the assay on KM12 colon, 23.2%.

With `O=C1Nc2cc(-c3ccc(NC(=O)c4ccccc4)cc3)ccc2/C1=C/c1ccc[nH]1`, the growth with T-47D breast is 35.7%; with BT-549 breast it was 89.1%; in the assay with MDA-MB-435 melanoma, 99.5%; in the assay on SW-620 colon, 105%; in the assay on MCF7 breast, 8.35% (active); in the assay on HCT-116 colon it was 99.1%. Also, the growth in the assay with HCC-2998 colon is 99.8%; in the assay with KM12 colon it was 68.7%.

In the case of `C=C1C(=O)O[C@H]2[C@H]1CC/C(CNC(=O)/C=C/c1ccccc1)=C\CC[C@@]1(C)O[C@@H]21`, the growth with T-47D breast was -12.1% (active); in the assay with BT-549 breast it was -56.8% (active); with MDA-MB-435 melanoma, -8.54% (active); in the assay with SW-620 colon it was -68.4% (active); in the assay on MCF7 breast, -22.2% (active); in the assay on HCT-116 colon, -58.9% (active). In addition, the growth was -7.49% (active) in the assay on HCC-2998 colon and 76.5% in the assay with KM12 colon.

`Cn1c(N2NC(=O)C(N=Nc3ccc(S(N)(=O)=O)cc3)C2=O)nc(-c2ccco2)c(C#N)c1=O` (stereo not given): the growth in the assay with T-47D breast is 72.2%; with BT-549 breast, 109%; in the assay on MDA-MB-435 melanoma, 119%; in the assay on SW-620 colon, 51.9%; in the assay with MCF7 breast, 68%; in the assay with HCT-116 colon, 76.4%. For the same compound, the growth in the assay on HCC-2998 colon is 51.1%; in the assay with KM12 colon, 85.5%.

With `Cc1nn(-c2ccccc2)c(Oc2c(Cl)cccc2Cl)c1/C=N/N=c1\sc2ccccc2n1C`, the growth with T-47D breast was 47.2%; in the assay with BT-549 breast, 63.6%; with MDA-MB-435 melanoma, 64.6%; in the assay with SW-620 colon it was 34.7%; in the assay with MCF7 breast it was 45.5%; in the assay on HCT-116 colon, 30.1%. In addition, the growth was 71.4% in the assay with HCC-2998 colon and 44.3% in the assay on KM12 colon.

Take `COc1ccccc1NS(=O)(=O)c1cccc(C(=O)Nc2ccc(Br)cc2)c1`: the growth with T-47D breast is 21.2%; with BT-549 breast, 37.2%; in the assay with MDA-MB-435 melanoma, 35.3%; in the assay with SW-620 colon, 55.1%; in the assay on MCF7 breast it was 32.5%; in the assay with HCT-116 colon it was 37.9%. Also, the growth in the assay with HCC-2998 colon was 57.5%; with KM12 colon it was 34.6%.

In the case of `CCOC(=O)c1cc(C(=O)c2ccc(OC)c(OC)c2)n2c1ccc1ccccc12`, the growth in the assay with T-47D breast is 85.3%; in the assay with BT-549 breast, 100%; in the assay on MDA-MB-435 melanoma, 89.5%; in the assay with SW-620 colon, 93.4%; in the assay with MCF7 breast, 80%; in the assay with HCT-116 colon, 88%. For the same compound, the growth is 109% in the assay on HCC-2998 colon and 98.4% with KM12 colon.

In the case of `CCCN1[C@@H]2CC[C@H]1/C(=C\c1ccc(OC)c(OC)c1)C(=O)/C2=C/c1ccc(OC)c(OC)c1`, the growth with T-47D breast is 25.1%; with BT-549 breast it was 51.8%; in the assay with MDA-MB-435 melanoma, 39.6%; in the assay with SW-620 colon, 43%; in the assay with MCF7 breast it was 30.2%; in the assay with HCT-116 colon it was 22.1%. Moreover, the growth in the assay with HCC-2998 colon was 86.7%; in the assay with KM12 colon, 54.6%.

In the case of `CN1CCN(c2ccc(NC3=C(Cl)C(=O)c4ncccc4C3=O)cc2C(F)(F)F)CC1`, the growth in the assay with T-47D breast is -19.7% (active); with BT-549 breast it was 89.8%; in the assay on MDA-MB-435 melanoma, -62.5% (active); in the assay with SW-620 colon it was -53% (active); in the assay with MCF7 breast, -49.1% (active); in the assay on HCT-116 colon, -57.3% (active). Besides, the growth in the assay on HCC-2998 colon and in the assay with KM12 colon was 105% throughout.

As for `CC1=CCC(OC(=O)C(C)(O)CCC(O)(C(=O)OC2(C)C=CC(O)(C(C)C)CC2)C(C)C)(C(C)C)CC1` (stereo not given), the growth in the assay with T-47D breast is 93.9%; in the assay with BT-549 breast, 114%; in the assay with MDA-MB-435 melanoma, 104%; with SW-620 colon, 103%; with MCF7 breast, 97.9%; in the assay on HCT-116 colon it was 101%. Further, the growth was 112% with HCC-2998 colon and 108% in the assay with KM12 colon.

Take `O=C(/C=C/c1c(-c2ccc(Cl)cc2)nn(-c2ccccc2)c1C(F)(F)F)c1ccc(Cl)cc1`: the growth was 64.8% in the assay on T-47D breast; 97.4% in the assay with BT-549 breast; 97.9% in the assay with MDA-MB-435 melanoma; 104% in the assay with SW-620 colon; 61.8% in the assay with MCF7 breast; 63.4% with HCT-116 colon. Besides, the growth in the assay with HCC-2998 colon was 103%; with KM12 colon, 84.8%.

With `O=C(Nc1ccc(Cl)cc1)c1cc(NCc2cc(O)ccc2O)ccc1O`, the growth in the assay with T-47D breast was 42.6%; in the assay with BT-549 breast, 35.8%; in the assay on MDA-MB-435 melanoma it was 103%; in the assay with SW-620 colon, 89.9%; in the assay on MCF7 breast it was 65.6%; in the assay on HCT-116 colon it was 91.3%. The growth is 102% with HCC-2998 colon and 76.8% with KM12 colon.

As to `COc1cc(C2C3=C(COC3=O)N(CCO)c3cc4c(cc32)OCO4)cc(OC)c1OC` (stereo not given), the growth in the assay on T-47D breast was 36.7%; in the assay on BT-549 breast, 10.6%; in the assay with MDA-MB-435 melanoma, -2.88% (active); in the assay with SW-620 colon it was 18.8%; with MCF7 breast it was -6.88% (active); with HCT-116 colon it was 4.34% (active). The growth was -13% (active) in the assay on HCC-2998 colon and 5.43% (active) in the assay on KM12 colon.
